Assay results: ChEMBL document CHEMBL4513154, “CO-ADD screening of Jain University (India) compounds”
Entries with a potency or affinity are not part of this list.

Assays:
[1] = tested on: Staphylococcus aureus; conditions: Concentration 32 ug.mL-1; ASSAY_TEST Inhibition of Bacterial Growth; detection method Absorption (OD600); MEDIA CAMHB; plate type 384well; NBS; CORNING #3640; time 18 hr
[2] = tested on: Escherichia coli; conditions: Concentration 32 ug.mL-1; ASSAY_TEST Inhibition of Bacterial Growth; detection method Absorption (OD600); MEDIA CAMHB; plate type 384well; NBS; CORNING #3640; time 18 hr

Row | Structure (SMILES) | Inhibition [1] [%] | Inhibition [2] [%]
1 | Clc1ccc(Cn2c(-c3cscn3)nc3ccccc32)cn1 | 3.88 | -1.48
2 | Clc1ccc2c(c1)nc(-c1cscn1)n2Cc1ccc(Cl)nc1 | -10.99 | -7.54
3 | Clc1ccc(Cn2c(-c3cscn3)nc3c(Cl)cccc32)cn1 | -6.34 | -8.9
